# Source: PubChem BioAssay
# C diff growth = C. difficile growth inhibition | growth activity, negative = inhibition, % at 16 µg/mL (by protocol) | 86,000 tested, 0.25% active | Clostridium difficile clinical isolate growth, OD600, 24 h; stronger effect = lower value;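 active = mean growth activity at or below -80% and every replicate also at or below -80%; inconclusive = mean at or below -80% but some replicate above -80%; inactive = mean growth activity above -80%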;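 also: 0% = DMSO wells and -100% = levofloxacin 16 µg/mL wells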
# Pf Dd2 inh = inhibitors of Plasmodium falciparum Dd2 growth. P. falciparum Dd2 growth, SYBR Green, 72 h; stronger effect = lower value. activity change, % at 10 µM. 94,000 tested, 2.3% active. AID 1159554; in the data active = activity change below about -80%; inconclusive = no clear call, values can overlap the other calls
# T cruzi growth-1 = inhibitors of T. cruzi proliferation | T. cruzi beta-gal in NIH3T3, GalScreen luminescence, 90 h | 77,000 tested, 5.9% active | inhibition, % at 8.34 µM | AID 624255;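 active = mean inhibition above about 93%, with at least 55% of replicates each passing it, limit read from the data, passing the limit was not always enough; inconclusive = only one of those two conditions holds; inactive = neither condition holds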
# T cruzi growth-2 = blocks T. cruzi growth in NIH3T3 host cells. shares compounds with T cruzi growth-1. T. cruzi beta-gal in NIH3T3, GalScreen luminescence, 90 h. inhibition, % at 8.35 µM. 5,600 tested, 72% active. AID 651739;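 active = mean replicate inhibition above about 95% and at least 55% of replicates individually reaching it, limit read from the data; inconclusive = only one of the two criteria is met; inactive = neither criterion is met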
# T cruzi growth-3 = Trypanosoma cruzi proliferation inhibition | T. cruzi beta-gal in NIH3T3, GalScreen luminescence, 90 h | AID 651740 | shares compounds with T cruzi growth-1 | inhibition, % at 2.09 µM | 5,600 tested, 21% active;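 active = mean inhibition above about 95%, with at least 55% of replicates also reaching it, limit read from the data; inconclusive = meets just one of the two conditions; inactive = meets neither condition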;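 also: plate controls were neutral control median for no effect and positive control median for full effect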
# NIH3T3 tox = kills mouse NIH/3T3 fibroblasts | NIH/3T3 viability, CellTiter-Glo ATP luminescence, 90 h | AID 651742 | cytotoxicity (signal decrease), % at 8.35 µM | shares compounds with T cruzi growth-1 | 5,600 tested, 14% active;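 active = mean signal decrease across replicates above about 35% based on untreated-well scatter, with enough replicates individually passing, limit read from the data; inconclusive = no rule stated though some were filed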;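 also: 0% = median of neutral control wells and 100% = median of positive control wells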
# 3T3 cytotox 2 = cytotoxicity in mouse NIH/3T3 fibroblasts; shares compounds with T cruzi growth-1; inhibition, % at 24.9 µM; NIH/3T3 viability, CellTiter-Glo ATP luminescence, 90 h; 5,600 tested, 56% active; AID 651744;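 active = mean loss of cell viability signal at or above a set limit, and enough replicates individually reaching it; inconclusive = meets only the mean limit or only the replicate share; inactive = meets neither condition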;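 also: 0% = median of neutral control wells and 100% = median of positive control wells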
# * hit, by the source's call; ? = inconclusive; / = not tested or not shown. Only some compounds are listed: those with a hit (about 6.7% of all), similar ones and a draw of the others.
SMILES,C diff growth,Pf Dd2 inh,T cruzi growth-1,T cruzi growth-2,T cruzi growth-3,NIH3T3 tox,3T3 cytotox 2
CCCC#Cc1ccc2c(c1)O[C@H](CN(C)Cc1ccncc1)[C@@H](C)CN([C@H](C)CO)S2(=O)=O,4.9,-59.8,117.5*,98.3*,?,36.8*,103.6*
COc1ccc(CN(C)C[C@H]2OCCCC[C@H](C)Oc3ccc(NC(=O)c4ccccc4)cc3C(=O)N([C@H](C)CO)C[C@@H]2C)cc1,-3.5,27.0,55.9,/,/,/,/
CC=Cc1ccc2n(c1=O)C[C@@H]1[C@@H](CO)[C@H](C(=O)NCc3ccc(F)cc3)[C@H]2N1CCC (mixture of isomers),-1.2,/,-2.0,/,/,/,/
COCC(=O)Nc1ccc2c(c1)OC[C@@H](C)N(Cc1ccncc1)C[C@@H](C)[C@H](OC)CN(C)C2=O,-1.3,4.6,-18.2,/,/,/,/
COC(=O)C[C@H]1CC[C@@H]2[C@@H](COc3ccc(NC(=O)c4cccc(OC)c4)cc3C(=O)N2C)O1,-0.4,-9.8,-59.0,/,/,/,/
C[C@@H]1CCCCO[C@@H](CN(C)Cc2ccc(C(F)(F)F)cc2)[C@H](C)CN([C@H](C)CO)C(=O)c2cc(NS(=O)(=O)c3cccs3)ccc2O1,-2.7,-64.6,113.7*,98.0*,113.7*,-10.4,104.3*
C[C@@H]1CCCCO[C@@H](CN(C)Cc2ccc(C(F)(F)F)cc2)[C@H](C)CN([C@@H](C)CO)C(=O)c2cc(NC(=O)C3CCCCC3)ccc2O1,1.8,-43.0,113.8*,102.2*,111.7*,10.0,15.4
COc1ccc(S(=O)(=O)Nc2ccc3c(c2)C(=O)N([C@H](C)CO)C[C@H](C)[C@@H](CN(C)Cc2ccc(Cl)c(Cl)c2)OCCCC[C@H](C)O3)cc1,/,-62.3,63.3,/,/,/,/
C[C@@H]1CN([C@@H](C)CO)C(=O)c2cccc(NC(=O)c3ccc(-c4nccs4)cc3)c2O[C@H]1CN(C)C(=O)Nc1ccc(C(F)(F)F)cc1,/,-44.1,119.7*,86.5,82.0,23.7,70.5*
COc1ccc(NC(=O)Nc2ccc3c(c2)C(=O)N([C@H](C)CO)C[C@@H](C)[C@@H](CN(C)Cc2ccccc2)OCCCC[C@H](C)O3)cc1,14.2,-62.2,103.0*,107.7*,68.4,-3.3,59.5*
CCCC#Cc1cnc2c(c1)C(=O)N([C@H](C)CO)C[C@@H](C)[C@@H](CN(C)S(=O)(=O)c1cccc(OC)c1)O2,2.1,-15.7,104.0*,99.1*,62.0,36.8*,64.7*
CC(=O)NC[C@H]1[C@@H](c2ccc(C3=CCCCC3)cc2)[C@@H](CO)N1C(=O)NC(C)C,-9.6,-1.8,13.1,/,/,/,/
CC(C)C#Cc1ccc2c(c1)O[C@H](CN(C)C(=O)c1ccccc1)[C@H](C)CN([C@@H](C)CO)S2(=O)=O,35.7,-35.9,98.4,/,/,/,/
CC(C)NC(=O)Nc1ccc2c(c1)C(=O)N([C@H](C)CO)C[C@@H](C)[C@H](CN(C)Cc1ccc(Cl)c(Cl)c1)OCCCC[C@@H](C)O2,11.8,/,/,/,/,/,/
COc1cccc(S(=O)(=O)N(C)C[C@@H]2Oc3cc(C#CCC(C)C)ccc3S(=O)(=O)N([C@H](C)CO)C[C@H]2C)c1,4.1,?,61.1,/,/,/,/
C[C@@H]1CN([C@@H](C)CO)C(=O)c2cccc(NC(=O)CCCCCC(=O)Nc3ccccc3N)c2O[C@H]1CN(C)S(=O)(=O)c1cn(C)cn1,-7.6,36.5,/,/,/,/,/
CN1C(=O)c2cc(NS(=O)(=O)c3ccc(Cl)cc3)ccc2OC[C@@H]2O[C@H](CC(=O)N3CCc4ccccc4C3)CC[C@@H]21,3.7,6.5,107.0*,107.6*,58.0,-0.9,8.4
Cc1ccccc1-c1ccc([C@@H]2[C@H](CO)N3CCCCN(S(=O)(=O)c4cn(C)cn4)C[C@@H]23)cc1,-8.0,8.9,62.6,/,/,/,/
O=C(C[C@H]1C[C@H]2c3cc(NC(=O)C4CCC4)ccc3O[C@H]2[C@H](CO)O1)NCc1ccccc1F,0.4,20.1,/,/,/,/,/
C[C@H]1CN([C@@H](C)CO)C(=O)c2cc(-c3ccccc3F)cnc2O[C@@H]1CN(C)C(=O)NC1CCCC1,2.3,-3.1,0.7,/,/,/,/
C[C@@H]1CN([C@H](C)CO)C(=O)c2cc(NC(=O)NC3CCCCC3)ccc2O[C@@H](C)CCCCO[C@H]1CN(C)Cc1ccc2c(c1)OCO2,14.4,/,/,/,/,/,/
C[C@@H]1CCCCO[C@@H](CN(C)C(=O)Nc2cccc3ccccc23)[C@H](C)CN([C@H](C)CO)C(=O)c2cc(NC(=O)c3ccccc3)ccc2O1,-0.4,-59.2,103.4*,101.1*,?,-18.1,-6.1
CC(C)CC#Cc1ccc2c(c1)O[C@H](CN(C)C(=O)NC1CCCC1)[C@@H](C)CN([C@H](C)CO)S2(=O)=O,9.8,-2.1,79.3,/,/,/,/
O=C(C[C@@H]1CC[C@@H]2[C@H](COC[C@H](O)CN2Cc2cccc(Cl)c2)O1)NCc1cccc(F)c1,/,-3.9,-5.5,/,/,/,/
O=C(Nc1ccc(F)cc1)N[C@@H]1CC[C@@H](CCn2cc(-c3ccccc3F)nn2)O[C@@H]1CO,-0.8,/,/,/,/,/,/
SMILES,C diff growth,Pf Dd2 inh,T cruzi growth-1,T cruzi growth-2,T cruzi growth-3,NIH3T3 tox,3T3 cytotox 2
CC(C)CC#Cc1ccc2c(c1)O[C@@H](CN(C)C(=O)CC1CC1)[C@@H](C)CN([C@H](C)CO)S2(=O)=O,1.8,-28.3,/,/,/,/,/
COc1ccc(S(=O)(=O)N2CCCCN3[C@H](C2)[C@@H](c2ccc(C#CC4CC4)cc2)[C@@H]3CO)cc1,30.1,14.8,106.8*,99.6*,107.6*,37.8*,76.7*
CCCNC(=O)N1CC2(CN(C(=O)CN(C)C)C2)c2c(n(C)c3cc(OC)ccc23)[C@H]1CO,2.7,33.0,/,/,/,/,/
CC(=O)N(C)C[C@H]1Oc2cc(-c3cccc(F)c3)ccc2S(=O)(=O)N([C@H](C)CO)C[C@H]1C,-0.3,-6.4,11.4,/,/,/,/
COCC#Cc1ccc2c(c1)O[C@@H](CN(C)Cc1cncnc1)[C@H](C)CN([C@@H](C)CO)S2(=O)=O,0.3,8.3,106.3*,106.4*,89.2,10.0,36.1*
CCN(C[C@H]1N[C@H](CO)[C@H]1c1ccc(-c2ccc(F)cc2)cc1)C(=O)COC,4.6,-55.5,-27.8,/,/,/,/
COc1cccc(-c2ccc([C@@H]3[C@H]4CN(C(=O)c5ccncc5)CC(=O)N4[C@H]3CO)cc2)c1,6.9,-67.2,/,/,/,/,/
CC(=O)N(C)C[C@@H]1Oc2cc(C#CC3CCCC3)ccc2S(=O)(=O)N([C@@H](C)CO)C[C@@H]1C,1.6,-39.9,87.5,/,/,/,/
CC(=O)N1CC[C@H]2[C@H](CO)Nc3ccc(C#Cc4ccccc4F)cc3[C@H]21,-6.6,-20.7,/,/,/,/,/
c1ccc(CN2C[C@@H]3N[C@H](C2)C3c2ccc(-c3ccccc3)cc2)cc1 (stereo partly specified),-6.3,20.9,/,/,/,/,/
C[C@@H](O)C#Cc1ccc([C@H]2[C@@H](CO)N3CCCCN(C(=O)c4ccc(F)cc4)C[C@@H]23)cc1,-4.5,3.5,103.2*,45.7,29.8,-13.6,14.1
